The source of these data is PubChem BioAssay (EPA / NIEHS).

Records with an inconclusive call do not appear. Calls of active or inactive are those of the source. Rule for the calls: active = hit-call score of the fitted dose curve at least 0.9, where 1 is the maximum; inconclusive = response in the unintended direction; inactive = score below 0.9.

Sequence of Cytochrome P450 2C19 (Homo sapiens) (P33261 whole entry, looked up): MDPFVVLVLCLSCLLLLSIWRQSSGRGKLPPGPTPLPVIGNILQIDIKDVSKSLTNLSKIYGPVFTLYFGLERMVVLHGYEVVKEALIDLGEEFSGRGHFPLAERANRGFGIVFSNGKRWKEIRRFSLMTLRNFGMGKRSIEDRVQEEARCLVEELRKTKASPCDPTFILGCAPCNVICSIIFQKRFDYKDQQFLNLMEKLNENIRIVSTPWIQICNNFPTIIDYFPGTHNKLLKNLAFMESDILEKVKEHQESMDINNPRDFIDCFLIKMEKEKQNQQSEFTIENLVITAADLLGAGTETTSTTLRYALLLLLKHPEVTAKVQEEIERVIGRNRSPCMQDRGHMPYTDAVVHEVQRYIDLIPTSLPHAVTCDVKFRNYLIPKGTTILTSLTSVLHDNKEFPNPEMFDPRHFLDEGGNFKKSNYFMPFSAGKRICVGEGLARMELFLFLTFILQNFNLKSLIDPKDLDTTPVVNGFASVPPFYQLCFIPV

Read-out in this assay: Cytochrome P450 2C19 (Homo sapiens) (UniProt P33261)
As to the kind of experiment: CLD_CYP2C19_48hr: CellzDirect (CLD) Gene Expression Assay for xenobiotic metabolism (CYP2C19) at 48 hours (AID 2283700).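 Note: fitted upward so actives raise CYP2C19 mRNA above the 0.2% DMSO vehicle.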 As for the experimental part:
CLD_48hr is a cell-based, multiplexed-readout assay that uses hepatocyte, a human liver primary cell, with measurements taken at 48 hours after chemical dosing in a 96-well plate.CLD_CYP2C19_48hr is one of 16 assay component(s) measured or calculated from the CLD_48hr assay. It is designed to make measurements of mRNA induction, a form of inducible reporter, as detected with chemiluminescence signals by Quantitative Nuclease Protection Assay (qNPA) technology.Data from the assay component CLD_CYP2C19_48hr was analyzed at the endpoint, CLD_CYP2C19_48hr, in the positive analysis fitting direction relative to DMSO as the negative control and baseline of activity. Using a type of inducible reporter, gain-of-signal activity can be used to understand changes in the reporter gene as they relate to the gene CYP2C19. Furthermore, this assay endpoint can be referred to as a primary readout. To generalize the intended target to other relatable targets, this assay endpoint is annotated to the cyp intended target family, where subfamily is xenobiotic metabolism.
Human hepatocyte cultures were treated daily for two consecutive days with fresh dosing solutions containing appropriate concentrations of the 320 ToxCast chemicals (chemical identities were blinded to CellzDirect and other ToxCast collaborators), vehicle control (0.2% DMSO), and positive control inducers as summarized in Table 1. Due to the large number of treatment groups and chemicals examined, the ToxCast chemicals were divided into two groups (spanning two independent cultures of hepatocytes from separate donor preparations (Hu778: ToxCast plates 1 and 2; Hu776: ToxCast plates 3 and 4). Each preparation of human hepatocyte cultures was treated with respective vehicle control, medium only control, set of six positive controls/reference chemicals for the five hepatic receptor pathways, and a subset of eight of the ToxCast chemicals (indoxacarb, pyrithiobac-sodium, norflurazon, cyhalofop-butyl, methomyl, thiram, acetochlor, and propiconazole). These replicate data, coupled with internal replicates designed within the blinded ToxCast chemical library, provided additional data to evaluate interindividual differences between hepatocyte preparations and their potential impact on chemical profiles.Cell morphology and integrity were evaluated using phase-contrast microscopy as an indicator of hepatocyte cell health (Tyson & Green, 1987). Cultures for each treatment group (i.e., media, vehicle [0.2% DMSO], positive control inducers [multiple concentrations], and the ToxCast chemicals [multiple concentrations]) were observed and cell morphology was assessed relative to vehicle control cultures at each harvest time point (0, 6, 24, or 48 h). […] Images were evaluated at the conclusion of the study to assess changes in cell integrity and account for the effects of chemical exposure on uncharacteristic changes in concentration-dependent gene expression profiles. The results from these determinations of apparent cytotoxicity were annotated (yes/no) alongside the corresponding qNPA data for reference.At the conclusion of each treatment period, hepatocyte cultures (96-well) were washed with 1 volume of HBSS, lysed by addition of 25 ul ArrayPlate lysis buffer (HTG, Tucson, AZ), and 70 ul/well of Denaturation Oil, denatured by incubation at 95C for 10 min, and frozen at approximately -70C until analysis by nuclease protection assay (qNPA) (Roberts et al., 2007). For qNPA analysis, cell lysates were thawed at 50C for approximately 30 min, qNPA probes were added, and samples were incubated at 95C for 10 min to begin the detection process by denaturing the target RNA, dissociating the duplexes and secondary structure hybridization. At the conclusion of the hybridization period, S1 nuclease reagent was added to each sample to digest all nonprotected nucleotides at 50C for 60-90 min. […]
`CCC(C)Nc1c([N+](=O)[O-])cc(C(C)(C)C)cc1[N+](=O)[O-]` (stereo not drawn): the call was inactive. Turning to `Cc1cc(C)nc(NC(=O)NS(=O)(=O)c2ccccc2C(=O)OC2COC2)n1`, the compound was classed as inactive. The entry for `CC(C)OC(=O)Nc1cccc(Cl)c1` is “inactive”; for `Oc1cc(Cl)ccc1Oc1ccc(Cl)cc1Cl` it is “inactive”; for `O=C(NC(=O)c1c(F)cccc1F)Nc1ccc(OC(F)(F)C(F)OC(F)(F)F)c(Cl)c1` (stereo not drawn) it is “inactive”. For the compound `CC[C@H](C)[C@H]1O[C@]2(C=C[C@@H]1C)C[C@@H]1C[C@@H](C/C=C(\C)[C@@H](O[C@H]3C[C@H](OC)[C@@H](O[C@H]4C[C@H](OC)[C@@H](O)[C@H](C)O4)[C@H](C)O3)[C@@H](C)/C=C/C=C3\CO[C@@H]4[C@H](O)C(C)=C[C@@H](C(=O)O1)[C@]34O)O2` (tested in a mixture with another compound), the call was inactive. Turning to `C[C@H]1[C@H](c2ccc(Cl)cc2)SC(=O)N1C(=O)NC1CCCCC1`, the compound was called inactive. Turning to `CNC(=O)/C=C(\C)OP(=O)(OC)OC`, the result was inactive. The entry for `CNC(=O)Oc1ccccc1OC(C)C` is “inactive”; for `O=C(O)CCCOc1ccc(Cl)cc1Cl` it is “inactive”. The same measure for `Cc1[nH]c(=O)n(C(C)(C)C)c(=O)c1Cl`: “inactive”; for `COC(=O)c1ccccc1CS(=O)(=O)NC(=O)Nc1nc(OC)cc(OC)n1`: “inactive”. The entry for `Oc1ccc(Cl)cc1Cc1ccccc1` is “inactive”; for `O=C(O)COc1ccc(Cl)cc1Cl` it is “inactive”.

Take `O=C(O)C(F)(F)C(F)(F)C(F)(F)C(F)(F)C(F)(F)C(F)(F)C(F)(F)F`: the result was inactive. As to `CNC(=O)CSP(=S)(OC)OC`, the compound was classed as inactive. As for `CC1(C)C(C=C(Cl)Cl)C1C(=O)OC(C#N)c1ccc(F)c(Oc2ccccc2)c1` (stereo not drawn), the call was inactive. The entry for `COC(=O)c1ccccc1S(=O)(=O)NC(=O)Nc1nc(C)nc(OC)n1` is “inactive”. With `OCCOc1ccccc1`, the result was inactive. The same measure for `N#Cc1c(Cl)c(Cl)c(Cl)c(C#N)c1Cl`: “inactive”; for `COP(=O)(OC)OC=C(Cl)Cl`: “inactive”; for `O=C1c2ccccc2C(=O)N1SC(Cl)(Cl)Cl`: “inactive”.

Regarding `CCN(CC)C(=O)SCc1ccc(Cl)cc1`, the compound was classed as inactive. The entry for `O=C(Nc1ccccc1)Nc1cnns1` is “inactive”; for `C#CCN1C(=O)COc2cc(F)c(N3C(=O)C4=C(CCCC4)C3=O)cc21` it is “inactive”. Consider `O=S1OCC2C(CO1)C1(Cl)C(Cl)=C(Cl)C2(Cl)C1(Cl)Cl` (stereo not drawn), for which the call was inactive. For the compound `CC(C)(C)C(O)C(Oc1ccc(Cl)cc1)n1cncn1` (stereo not drawn), the call was inactive. The same measure for `N#CN`: “inactive”.
